# High-throughput results from PubChem.
# Shown is part of a subset that was picked to be rich in hits.
# LMNA splice mod – modulators of lamin A splicing. Potency, µM (titrated, usually from 46.1 µM), hits mostly inhibitors. HeLa LMNA splicing GFP/RFP minigene ratio, 48 h. actives 0.01% (n = 200,000); active means well fitted inhibition curve with a large enough effect in the signal ratio, with a control signal flat, not every such curve was filed as active; inconclusive means small, poorly fitted or top-dose-only effect, or effect the other way, or a change in a side signal; the % refers to the signal ratio
#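 S3 HeLa cells stably expressing lamin A-EGFP splicing minigene plus DsRed2, 600 cells/well, 48 h compound exposure at 37C. Laser-scanning cytometry; analysed as GFP (500-530 nm)/RFP (575-640 nm) total intensity ratio; 0.5% DMSO vehicle.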
# IMPase cell inh – membrane-permeable compound that blocks inositol monophosphatase; P97697; CHO-M1 cells, IP1 accumulation, HTRF TR-FRET ratio; inhibition (IP1 accumulation), % at 46.1 µM; 120,000 tested, under 10 active; active means well fitted curve in the direction sought with a large enough effect in the signal ratio, not every such curve was filed as active; inconclusive means small, poorly fitted or top-dose-only effect, or a change in a side signal; inactive means no such curve, though single readings can be large or run the other way; the % refers to the signal ratio;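 further: cells stimulated with carbachol in lithium chloride buffer; higher means more IMPase inhibition seen as more IP1 and lower FRET ratio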
# Target sequence (P97697 whole entry, looked up): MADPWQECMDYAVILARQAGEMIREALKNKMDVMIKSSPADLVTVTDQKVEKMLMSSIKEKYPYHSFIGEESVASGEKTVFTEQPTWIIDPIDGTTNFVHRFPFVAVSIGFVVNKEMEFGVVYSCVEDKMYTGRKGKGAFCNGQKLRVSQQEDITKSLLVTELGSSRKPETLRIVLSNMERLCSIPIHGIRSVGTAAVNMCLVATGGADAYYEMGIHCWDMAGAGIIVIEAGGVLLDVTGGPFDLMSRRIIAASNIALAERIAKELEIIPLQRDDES
#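 Measured: the HTRF emission ratio (665/620 nm) plus the 620 nm donor channel, each fitted to the Hill equation to give AC50. Cells were CHO-M1 given compounds up to 46 uM and a 30 min carbachol stimulation at 37C.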
# PNC assembly inh – perinucleolar compartment assembly inhibition; PC3M PTB-GFP, PNC prevalence imaging, 16 h; hits give low values; activity change (PNC), negative = inhibition, % at 10 µM; actives 3.1% (n = 140,000);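 active means readout at or below -70, meaning at least 70% loss of cells showing the perinucleolar compartment, a nuclear body marking cancer cells; inconclusive means readout between -30 and a set limit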
#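 PC3M cells stably expressing PTB-GFP, 750–1000 cells/well, treated 16 h at 37 °C with compound (23 nl of library stock), in duplicate. After paraformaldehyde fixation and Hoechst stain, imaged at 20x; PNC prevalence scored by image analysis.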
# A number is an active result; - = inactive; ? = inconclusive; . = no result shown; [ ] = another dose, or the depositor's remark.
SMILES,LMNA splice mod,IMPase cell inh,PNC assembly inh
Cc1cc(-c2nc3ncccc3o2)ccc1NC(=S)NC(=O)c1ccco1,-,.,.
Cc1ccc2oc3c(c(=O)c2c1)C(c1ccc(F)cc1)N(c1nc(C)c(C)s1)C3=O (stereo not given),.,-,.
COc1ccc(S(=O)(=O)N(CC(=O)N2CCN(c3ccccc3)CC2)c2ccccc2)cc1,?,-,-112
Cc1cccc(OCCCC(=O)NC(C)c2ccccc2)c1 (stereo not given),-,-,-
COCCN(C(=O)Cn1nnc2ccccc21)C(C(=O)NC1CCCC1)c1ccc(OC)cc1OC (stereo not given),-,?,-88
CON(C)S(=O)(=O)c1ccc2c(c1)N(Cc1ccc(C)cc1)C(=O)C1CCCN21 (stereo not given),-,.,.
Cc1ccc(Cc2nc3ccccc3nc2SCC(=O)Nc2ccc3c(c2)OCO3)cc1,-,.,.
CCOC(=O)N1CCN(C(=O)c2cc(-c3ccc(OCC)cc3)nc3ccccc23)CC1,?,-,-95
Cc1ccc(NC(=O)C(=O)NCCCN2CCOCC2)cc1C,.,-,.
CCOC(=O)c1nonc1NC(C)=O,-,-,-100
COc1ccc(OC)c(NC(=O)COC(=O)Cc2ccc(-c3ccccc3)cc2)c1,-,-,?
CN(Cc1ccccc1)c1nc(-c2ccc([N+](=O)[O-])cc2)nc2ccccc12,-,-,-98
COc1ccc2[nH]cc(CCNc3ncncc3-c3c(C)noc3C)c2c1,-,.,.
CCCn1c(SCC(=O)Nc2nnc(C(C)C)s2)nc2c1c(=O)n(C)c(=O)n2C,-,-,-
O=C(Nc1ccc(NC(=O)C2CC2)nc1)c1cccs1,-,-,-107
COc1ccc(CC(=O)NC2CC(=O)N(c3cccc(F)c3)C2)cc1OC (stereo not given),-,.,.
CCc1ccc(-c2nc(CN3CCC(C(=O)NCc4ccccc4OC)CC3)c(C)o2)cc1,?,?,-97.5
COC(=O)c1ccc(NC(=S)NCCCn2ccnc2)cc1,-,.,.
O=C(NCc1cccnc1)C1c2ccccc2C(=O)N1C1CCCC1 (stereo not given),-,-,-108
CCC(C)NC(=O)CSc1ccc(Cl)cc1 (stereo not given),-,.,-
CCC(C)NCC(=O)Nc1sc2c(c1C(N)=O)CCC2 (stereo not given),-,-,-
Cc1ccc(OCC(=O)Nc2nnn(C)n2)c(C)c1,-,-,-
CC1(C(=O)NCc2ccccn2)C=CCN1C(=O)c1ccccc1 (stereo not given),-,.,-119
O=C(NC1CCCC1)C(c1cccnc1)N(C(=O)c1csnn1)C1CCCC1 (stereo not given),-,-,-
COc1ccc(N(C)S(=O)(=O)c2cccc(C(=O)OC(C(=O)Nc3cc(C)cc(C)c3)c3ccccc3)c2)cc1 (stereo not given),?,.,-102
SMILES,LMNA splice mod,IMPase cell inh,PNC assembly inh
O=C(Cn1c(C(=O)N2CCN(C3CCCC3)CC2)cc2sccc21)c1ccccc1,-,-,-121.8
O=C(CSc1oc(-c2ccco2)nc1S(=O)(=O)c1ccc(F)cc1)NCC1CCCO1 (stereo not given),-,-,-119
O=C(NCc1ccccc1C(F)(F)F)C12CN(Cc3ccccc3)CC1C(c1ccc([N+](=O)[O-])cc1)=NO2 (stereo not given),-,-,-119.2
CCc1ccccc1NCc1nnc2n1CCCCC2,-,.,.
Cn1c(=O)c(-c2ccc(F)cc2)nc2cnc(N3CCOCC3)nc21,-,.,.
Cn1c(SCC(=O)N2CCOCC2)nc2cccnc21,-,-,-
Cc1cc(NC(=O)c2cc3ccccc3o2)cc(C)c1OCC(=O)N1CCOCC1,?,-,-
Cc1cccc(C(=O)N2CCN(c3ncnc4c3cnn4-c3ccccc3)CC2)c1,?,-,-
COc1ccc(C(=O)COC(=O)C(Cc2c[nH]c3ccccc23)NC(=O)c2ccc(C(C)(C)C)cc2)cc1 (stereo not given),.,-,.
CSc1nc(Sc2ccccc2Cl)c2ccccc2n1,-,-,?
COc1ccc(OC)c(NC(=O)c2cc3c(Cl)nc4ccccc4c3s2)c1,-,.,-
CC(C)c1nnc(NC(=O)C2CCCCC2)s1,-,-,-118
O=C(NCc1ccccc1Cl)c1ccc(CSCc2ccccc2Cl)o1,-,.,.
CSCCOC(=O)c1[nH]c2c(c1C)C(=O)CC(c1ccco1)C2 (stereo not given),?,-,-90
COc1ccc(-c2coc3cc4oc(=O)c5ccccc5c4cc23)cc1F,?,-,-81
CCOc1nc(SCCOc2ccc(C)cc2)nc(N(C)C)n1,?,-,-
Cc1cccc(-c2nnc3n2N=C(c2ccc(Br)cc2)CS3)c1,-,-,-
Cc1ccc(C(=O)Nc2cccc(C(=O)O)c2)cc1,-,-,-
O=C1c2ccccc2C(=O)N1CCc1nc2ccccc2c(=O)n1CCCn1ccnc1,-,-,-
Brc1ccc(C=Nc2ccc(Nc3ccccc3)cc2)s1,?,-,-
O=C(Cc1ccc(-n2cccc2)cc1)NCc1cccs1,?,-,-106
